From the supplement of paper PMC11732987, “Enantioselective OTUD7B fragment discovery through chemoproteomics screening and high-throughput optimisation” (Communications Chemistry, 2025)

How the values were obtained:
Test in all cases: log2 ratio of Biotin-Ahx-Ub-VS probe labelling (fragment/DMSO); higher = less target engagement (more negative = stronger competition), active = hit call of the paper (q ≤ 0.05, log2 ratio ≤ -1)
Conditions in all cases: compound concentration: 200 uM; treatment time: 3 h
[1] = biological target: T1, USP42 (UniProt Q9H9J4)
T1 sequence (whole entry): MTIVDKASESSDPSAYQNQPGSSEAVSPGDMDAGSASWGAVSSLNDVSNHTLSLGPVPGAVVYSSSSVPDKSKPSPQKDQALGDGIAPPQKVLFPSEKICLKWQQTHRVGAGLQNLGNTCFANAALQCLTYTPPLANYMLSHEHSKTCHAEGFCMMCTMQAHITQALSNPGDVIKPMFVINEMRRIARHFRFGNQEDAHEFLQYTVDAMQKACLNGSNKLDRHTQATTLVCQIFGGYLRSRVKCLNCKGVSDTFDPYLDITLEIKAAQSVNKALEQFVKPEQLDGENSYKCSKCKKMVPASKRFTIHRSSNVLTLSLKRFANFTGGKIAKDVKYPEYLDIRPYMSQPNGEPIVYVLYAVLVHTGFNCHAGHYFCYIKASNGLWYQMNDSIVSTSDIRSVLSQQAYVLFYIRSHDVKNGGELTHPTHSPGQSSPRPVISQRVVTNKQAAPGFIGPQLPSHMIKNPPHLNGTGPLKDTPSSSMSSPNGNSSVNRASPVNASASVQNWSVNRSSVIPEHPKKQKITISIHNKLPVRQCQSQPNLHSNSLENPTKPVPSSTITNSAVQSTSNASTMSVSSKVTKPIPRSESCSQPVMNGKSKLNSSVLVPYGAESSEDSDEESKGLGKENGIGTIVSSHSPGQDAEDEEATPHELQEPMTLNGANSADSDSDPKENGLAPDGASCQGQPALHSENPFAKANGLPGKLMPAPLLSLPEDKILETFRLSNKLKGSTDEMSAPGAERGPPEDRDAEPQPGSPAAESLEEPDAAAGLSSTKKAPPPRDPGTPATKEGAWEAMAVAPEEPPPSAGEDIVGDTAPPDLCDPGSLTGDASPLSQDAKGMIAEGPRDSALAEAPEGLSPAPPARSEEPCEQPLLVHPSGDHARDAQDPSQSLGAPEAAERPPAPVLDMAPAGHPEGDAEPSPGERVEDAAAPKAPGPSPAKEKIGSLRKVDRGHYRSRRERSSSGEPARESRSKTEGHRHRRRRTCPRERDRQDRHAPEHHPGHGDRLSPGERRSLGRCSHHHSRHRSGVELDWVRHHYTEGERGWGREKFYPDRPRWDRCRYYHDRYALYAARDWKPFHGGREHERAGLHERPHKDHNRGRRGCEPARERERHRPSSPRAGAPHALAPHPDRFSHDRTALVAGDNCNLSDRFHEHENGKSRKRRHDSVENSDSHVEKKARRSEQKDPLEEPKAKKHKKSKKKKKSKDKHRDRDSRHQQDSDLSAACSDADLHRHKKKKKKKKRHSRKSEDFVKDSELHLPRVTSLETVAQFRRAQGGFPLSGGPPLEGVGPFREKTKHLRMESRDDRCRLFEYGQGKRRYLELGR
In short: (§1)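 HEK293T lysate (495 µg per sample, in Tris/CHAPS/IGEPAL buffer with protease inhibitors) was treated in triplicate with fragment at 200 µM or with DMSO for 3 h. It was then treated with Biotin-Ahx-Ub-VS (0.5 µM final) for 1 h. Labelled DUBs were NeutrAvidin-enriched, digested with LysC and trypsin, and run by diaPASEF LC-MS/MS. Spectronaut label-free quantities were global-median-normalised. Values are average log2 ratios fragment/DMSO by unpaired t-test, using proteins with ≥2 unique peptides.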

[2] = biological target: USP46 (UniProt P62068)
In short: as §1

[3] = biological target: T2, USP47 (UniProt Q96K76)
T2 sequence (whole entry): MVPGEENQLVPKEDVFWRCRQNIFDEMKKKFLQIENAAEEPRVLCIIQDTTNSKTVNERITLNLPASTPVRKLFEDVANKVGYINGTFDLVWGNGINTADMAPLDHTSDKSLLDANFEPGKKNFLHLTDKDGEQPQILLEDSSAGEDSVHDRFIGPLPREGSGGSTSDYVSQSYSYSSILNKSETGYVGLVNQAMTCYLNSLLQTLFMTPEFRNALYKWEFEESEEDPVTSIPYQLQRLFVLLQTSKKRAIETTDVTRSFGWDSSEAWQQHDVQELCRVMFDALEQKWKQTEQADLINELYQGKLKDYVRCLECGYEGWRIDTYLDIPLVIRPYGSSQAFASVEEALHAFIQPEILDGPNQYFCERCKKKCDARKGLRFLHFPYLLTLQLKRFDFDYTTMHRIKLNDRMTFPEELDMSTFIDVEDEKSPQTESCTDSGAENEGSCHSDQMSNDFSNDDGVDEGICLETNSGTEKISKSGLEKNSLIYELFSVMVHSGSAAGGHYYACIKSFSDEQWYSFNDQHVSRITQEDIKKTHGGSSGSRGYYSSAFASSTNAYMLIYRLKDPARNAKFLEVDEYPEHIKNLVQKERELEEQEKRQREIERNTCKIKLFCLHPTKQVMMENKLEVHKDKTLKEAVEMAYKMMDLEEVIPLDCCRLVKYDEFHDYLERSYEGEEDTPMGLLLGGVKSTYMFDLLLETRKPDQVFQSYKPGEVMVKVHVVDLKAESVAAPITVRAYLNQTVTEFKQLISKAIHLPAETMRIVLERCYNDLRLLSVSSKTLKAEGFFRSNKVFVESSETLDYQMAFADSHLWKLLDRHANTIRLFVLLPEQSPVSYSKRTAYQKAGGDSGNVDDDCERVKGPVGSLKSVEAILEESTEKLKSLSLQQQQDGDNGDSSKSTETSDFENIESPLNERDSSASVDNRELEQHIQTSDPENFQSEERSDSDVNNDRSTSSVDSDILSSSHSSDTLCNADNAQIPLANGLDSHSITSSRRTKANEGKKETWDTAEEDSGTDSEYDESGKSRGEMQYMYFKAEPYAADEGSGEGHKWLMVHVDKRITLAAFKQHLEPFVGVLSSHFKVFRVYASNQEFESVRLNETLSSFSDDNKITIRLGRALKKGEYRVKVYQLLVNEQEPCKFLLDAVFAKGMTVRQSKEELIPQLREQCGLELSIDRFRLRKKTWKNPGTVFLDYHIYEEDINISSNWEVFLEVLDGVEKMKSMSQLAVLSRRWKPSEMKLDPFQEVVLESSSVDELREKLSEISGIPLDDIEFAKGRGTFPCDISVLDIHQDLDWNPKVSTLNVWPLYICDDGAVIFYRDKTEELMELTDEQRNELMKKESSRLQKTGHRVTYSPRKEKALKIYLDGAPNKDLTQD
In short: as §1

[4] = biological target: T3, USP48 (UniProt Q86UV5)
T3 sequence (whole entry): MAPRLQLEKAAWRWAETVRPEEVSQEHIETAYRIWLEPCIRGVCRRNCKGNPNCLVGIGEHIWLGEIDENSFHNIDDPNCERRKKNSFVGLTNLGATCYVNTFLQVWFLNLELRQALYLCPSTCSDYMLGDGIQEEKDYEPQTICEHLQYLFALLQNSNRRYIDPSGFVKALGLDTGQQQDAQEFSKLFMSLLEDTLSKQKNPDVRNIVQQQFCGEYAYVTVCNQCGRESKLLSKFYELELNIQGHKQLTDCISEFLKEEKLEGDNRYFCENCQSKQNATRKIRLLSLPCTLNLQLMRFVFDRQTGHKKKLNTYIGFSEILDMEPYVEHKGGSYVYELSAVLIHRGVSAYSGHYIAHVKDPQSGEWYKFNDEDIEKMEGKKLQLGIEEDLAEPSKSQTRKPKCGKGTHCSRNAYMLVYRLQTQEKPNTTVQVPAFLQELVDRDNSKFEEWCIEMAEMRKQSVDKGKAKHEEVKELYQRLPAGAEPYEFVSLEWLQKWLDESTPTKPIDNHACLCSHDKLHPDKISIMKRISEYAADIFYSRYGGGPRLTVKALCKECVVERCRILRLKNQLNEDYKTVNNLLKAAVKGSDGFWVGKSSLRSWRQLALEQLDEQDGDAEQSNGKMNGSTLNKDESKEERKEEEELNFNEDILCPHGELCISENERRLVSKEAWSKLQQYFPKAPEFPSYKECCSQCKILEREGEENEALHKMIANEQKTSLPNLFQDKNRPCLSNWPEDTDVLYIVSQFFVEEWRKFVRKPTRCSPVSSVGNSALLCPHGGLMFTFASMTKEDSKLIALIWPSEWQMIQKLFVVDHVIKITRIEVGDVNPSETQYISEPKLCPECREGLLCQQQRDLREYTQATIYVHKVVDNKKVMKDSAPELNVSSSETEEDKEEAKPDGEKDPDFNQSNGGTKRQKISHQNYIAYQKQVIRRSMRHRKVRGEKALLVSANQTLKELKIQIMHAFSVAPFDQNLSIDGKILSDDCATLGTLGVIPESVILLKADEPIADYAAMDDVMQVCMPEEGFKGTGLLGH
In short: as §1

[5] = biological target: T4, USP5 (UniProt P45974)
T4 sequence (whole entry): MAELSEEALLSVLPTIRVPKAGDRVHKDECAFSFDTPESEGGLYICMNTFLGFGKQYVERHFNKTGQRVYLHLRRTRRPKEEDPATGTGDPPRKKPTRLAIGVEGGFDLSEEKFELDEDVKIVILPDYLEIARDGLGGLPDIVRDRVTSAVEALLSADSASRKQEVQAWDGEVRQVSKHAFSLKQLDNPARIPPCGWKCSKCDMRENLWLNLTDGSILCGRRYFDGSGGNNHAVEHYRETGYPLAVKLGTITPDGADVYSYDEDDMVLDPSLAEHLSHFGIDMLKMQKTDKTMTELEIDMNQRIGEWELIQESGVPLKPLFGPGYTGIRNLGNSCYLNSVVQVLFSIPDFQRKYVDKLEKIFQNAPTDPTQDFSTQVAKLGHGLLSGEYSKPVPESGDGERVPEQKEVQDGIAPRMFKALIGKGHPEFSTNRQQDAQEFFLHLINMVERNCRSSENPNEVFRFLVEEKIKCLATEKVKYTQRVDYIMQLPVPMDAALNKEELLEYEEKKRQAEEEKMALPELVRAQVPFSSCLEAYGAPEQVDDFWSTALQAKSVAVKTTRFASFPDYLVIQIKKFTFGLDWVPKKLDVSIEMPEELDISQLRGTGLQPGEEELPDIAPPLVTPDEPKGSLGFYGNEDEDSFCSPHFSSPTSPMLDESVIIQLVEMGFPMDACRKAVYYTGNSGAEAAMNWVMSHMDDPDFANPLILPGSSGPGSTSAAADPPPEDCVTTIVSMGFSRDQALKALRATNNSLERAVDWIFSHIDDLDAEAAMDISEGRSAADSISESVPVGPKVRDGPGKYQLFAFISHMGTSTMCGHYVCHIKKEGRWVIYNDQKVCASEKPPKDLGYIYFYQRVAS
In short: as §1

[6] = biological target: USP54 (UniProt Q70EL1)
In short: as §1

[7] = biological target: USP7 (UniProt Q93009)
In short: as §1

[8] = biological target: T5, USP8 (UniProt P40818)
T5 sequence (whole entry): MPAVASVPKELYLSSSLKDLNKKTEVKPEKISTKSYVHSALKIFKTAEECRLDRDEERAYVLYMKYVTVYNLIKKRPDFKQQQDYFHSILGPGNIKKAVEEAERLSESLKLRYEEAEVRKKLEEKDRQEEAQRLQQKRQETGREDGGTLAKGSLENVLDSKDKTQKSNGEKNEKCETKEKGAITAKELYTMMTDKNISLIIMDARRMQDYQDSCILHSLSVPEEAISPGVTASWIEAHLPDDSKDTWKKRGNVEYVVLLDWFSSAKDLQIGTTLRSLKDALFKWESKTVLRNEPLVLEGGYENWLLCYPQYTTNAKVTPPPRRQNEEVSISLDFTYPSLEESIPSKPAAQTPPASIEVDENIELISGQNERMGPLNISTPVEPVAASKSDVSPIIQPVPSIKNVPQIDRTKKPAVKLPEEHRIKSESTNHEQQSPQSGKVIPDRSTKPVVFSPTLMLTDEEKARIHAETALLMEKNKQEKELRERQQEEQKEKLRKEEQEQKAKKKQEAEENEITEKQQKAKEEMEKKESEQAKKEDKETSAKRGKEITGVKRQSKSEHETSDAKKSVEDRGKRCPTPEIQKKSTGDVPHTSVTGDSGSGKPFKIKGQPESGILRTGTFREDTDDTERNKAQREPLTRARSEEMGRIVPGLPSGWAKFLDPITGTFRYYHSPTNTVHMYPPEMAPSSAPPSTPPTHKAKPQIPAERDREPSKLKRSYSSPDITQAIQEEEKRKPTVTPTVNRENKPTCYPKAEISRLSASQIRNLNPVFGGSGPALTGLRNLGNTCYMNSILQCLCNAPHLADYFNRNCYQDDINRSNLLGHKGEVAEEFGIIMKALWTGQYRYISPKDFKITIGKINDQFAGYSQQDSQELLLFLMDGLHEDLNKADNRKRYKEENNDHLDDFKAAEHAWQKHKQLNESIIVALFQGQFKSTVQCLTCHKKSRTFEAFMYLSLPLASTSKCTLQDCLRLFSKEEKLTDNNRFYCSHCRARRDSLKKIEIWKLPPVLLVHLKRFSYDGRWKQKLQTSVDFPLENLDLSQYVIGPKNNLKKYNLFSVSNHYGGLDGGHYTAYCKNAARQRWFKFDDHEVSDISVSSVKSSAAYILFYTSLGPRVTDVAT
In short: as §1

[9] = biological target: USP9X (UniProt Q93008)
In short: as §1

[10] = biological target: UniProt O00487
In short: as §1

Measured: log2 ratio of Biotin-Ahx-Ub-VS probe labelling

Chain of USP7 (Q93009 whole entry, looked up): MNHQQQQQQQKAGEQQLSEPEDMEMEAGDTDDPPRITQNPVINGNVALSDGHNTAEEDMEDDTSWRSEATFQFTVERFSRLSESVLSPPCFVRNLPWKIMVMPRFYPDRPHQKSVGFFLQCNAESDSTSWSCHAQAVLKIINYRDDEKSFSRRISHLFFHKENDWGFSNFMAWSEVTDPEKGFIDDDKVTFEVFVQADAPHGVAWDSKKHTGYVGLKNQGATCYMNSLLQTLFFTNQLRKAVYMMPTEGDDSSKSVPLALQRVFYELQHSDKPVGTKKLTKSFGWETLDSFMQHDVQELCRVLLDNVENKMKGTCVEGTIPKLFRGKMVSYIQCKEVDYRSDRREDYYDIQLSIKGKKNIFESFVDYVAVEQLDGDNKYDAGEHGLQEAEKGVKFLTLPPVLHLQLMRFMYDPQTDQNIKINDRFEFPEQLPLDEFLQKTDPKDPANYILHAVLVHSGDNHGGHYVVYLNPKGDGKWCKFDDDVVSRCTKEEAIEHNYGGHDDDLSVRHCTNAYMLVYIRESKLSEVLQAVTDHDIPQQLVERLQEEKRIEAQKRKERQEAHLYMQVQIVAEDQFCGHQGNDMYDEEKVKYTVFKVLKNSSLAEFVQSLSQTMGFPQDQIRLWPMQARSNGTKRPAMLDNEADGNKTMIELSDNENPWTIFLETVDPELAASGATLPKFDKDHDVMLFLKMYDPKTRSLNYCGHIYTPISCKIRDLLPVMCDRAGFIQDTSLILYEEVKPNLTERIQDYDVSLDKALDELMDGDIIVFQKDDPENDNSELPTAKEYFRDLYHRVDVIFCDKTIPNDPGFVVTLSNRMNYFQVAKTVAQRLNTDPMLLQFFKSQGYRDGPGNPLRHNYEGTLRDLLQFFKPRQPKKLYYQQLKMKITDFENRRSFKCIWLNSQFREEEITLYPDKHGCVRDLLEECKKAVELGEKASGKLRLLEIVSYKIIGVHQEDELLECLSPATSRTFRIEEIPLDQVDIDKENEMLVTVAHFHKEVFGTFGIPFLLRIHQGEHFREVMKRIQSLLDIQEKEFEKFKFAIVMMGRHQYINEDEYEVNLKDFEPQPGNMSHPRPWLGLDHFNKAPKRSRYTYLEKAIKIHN
Chain of USP9X (Q93008 whole entry): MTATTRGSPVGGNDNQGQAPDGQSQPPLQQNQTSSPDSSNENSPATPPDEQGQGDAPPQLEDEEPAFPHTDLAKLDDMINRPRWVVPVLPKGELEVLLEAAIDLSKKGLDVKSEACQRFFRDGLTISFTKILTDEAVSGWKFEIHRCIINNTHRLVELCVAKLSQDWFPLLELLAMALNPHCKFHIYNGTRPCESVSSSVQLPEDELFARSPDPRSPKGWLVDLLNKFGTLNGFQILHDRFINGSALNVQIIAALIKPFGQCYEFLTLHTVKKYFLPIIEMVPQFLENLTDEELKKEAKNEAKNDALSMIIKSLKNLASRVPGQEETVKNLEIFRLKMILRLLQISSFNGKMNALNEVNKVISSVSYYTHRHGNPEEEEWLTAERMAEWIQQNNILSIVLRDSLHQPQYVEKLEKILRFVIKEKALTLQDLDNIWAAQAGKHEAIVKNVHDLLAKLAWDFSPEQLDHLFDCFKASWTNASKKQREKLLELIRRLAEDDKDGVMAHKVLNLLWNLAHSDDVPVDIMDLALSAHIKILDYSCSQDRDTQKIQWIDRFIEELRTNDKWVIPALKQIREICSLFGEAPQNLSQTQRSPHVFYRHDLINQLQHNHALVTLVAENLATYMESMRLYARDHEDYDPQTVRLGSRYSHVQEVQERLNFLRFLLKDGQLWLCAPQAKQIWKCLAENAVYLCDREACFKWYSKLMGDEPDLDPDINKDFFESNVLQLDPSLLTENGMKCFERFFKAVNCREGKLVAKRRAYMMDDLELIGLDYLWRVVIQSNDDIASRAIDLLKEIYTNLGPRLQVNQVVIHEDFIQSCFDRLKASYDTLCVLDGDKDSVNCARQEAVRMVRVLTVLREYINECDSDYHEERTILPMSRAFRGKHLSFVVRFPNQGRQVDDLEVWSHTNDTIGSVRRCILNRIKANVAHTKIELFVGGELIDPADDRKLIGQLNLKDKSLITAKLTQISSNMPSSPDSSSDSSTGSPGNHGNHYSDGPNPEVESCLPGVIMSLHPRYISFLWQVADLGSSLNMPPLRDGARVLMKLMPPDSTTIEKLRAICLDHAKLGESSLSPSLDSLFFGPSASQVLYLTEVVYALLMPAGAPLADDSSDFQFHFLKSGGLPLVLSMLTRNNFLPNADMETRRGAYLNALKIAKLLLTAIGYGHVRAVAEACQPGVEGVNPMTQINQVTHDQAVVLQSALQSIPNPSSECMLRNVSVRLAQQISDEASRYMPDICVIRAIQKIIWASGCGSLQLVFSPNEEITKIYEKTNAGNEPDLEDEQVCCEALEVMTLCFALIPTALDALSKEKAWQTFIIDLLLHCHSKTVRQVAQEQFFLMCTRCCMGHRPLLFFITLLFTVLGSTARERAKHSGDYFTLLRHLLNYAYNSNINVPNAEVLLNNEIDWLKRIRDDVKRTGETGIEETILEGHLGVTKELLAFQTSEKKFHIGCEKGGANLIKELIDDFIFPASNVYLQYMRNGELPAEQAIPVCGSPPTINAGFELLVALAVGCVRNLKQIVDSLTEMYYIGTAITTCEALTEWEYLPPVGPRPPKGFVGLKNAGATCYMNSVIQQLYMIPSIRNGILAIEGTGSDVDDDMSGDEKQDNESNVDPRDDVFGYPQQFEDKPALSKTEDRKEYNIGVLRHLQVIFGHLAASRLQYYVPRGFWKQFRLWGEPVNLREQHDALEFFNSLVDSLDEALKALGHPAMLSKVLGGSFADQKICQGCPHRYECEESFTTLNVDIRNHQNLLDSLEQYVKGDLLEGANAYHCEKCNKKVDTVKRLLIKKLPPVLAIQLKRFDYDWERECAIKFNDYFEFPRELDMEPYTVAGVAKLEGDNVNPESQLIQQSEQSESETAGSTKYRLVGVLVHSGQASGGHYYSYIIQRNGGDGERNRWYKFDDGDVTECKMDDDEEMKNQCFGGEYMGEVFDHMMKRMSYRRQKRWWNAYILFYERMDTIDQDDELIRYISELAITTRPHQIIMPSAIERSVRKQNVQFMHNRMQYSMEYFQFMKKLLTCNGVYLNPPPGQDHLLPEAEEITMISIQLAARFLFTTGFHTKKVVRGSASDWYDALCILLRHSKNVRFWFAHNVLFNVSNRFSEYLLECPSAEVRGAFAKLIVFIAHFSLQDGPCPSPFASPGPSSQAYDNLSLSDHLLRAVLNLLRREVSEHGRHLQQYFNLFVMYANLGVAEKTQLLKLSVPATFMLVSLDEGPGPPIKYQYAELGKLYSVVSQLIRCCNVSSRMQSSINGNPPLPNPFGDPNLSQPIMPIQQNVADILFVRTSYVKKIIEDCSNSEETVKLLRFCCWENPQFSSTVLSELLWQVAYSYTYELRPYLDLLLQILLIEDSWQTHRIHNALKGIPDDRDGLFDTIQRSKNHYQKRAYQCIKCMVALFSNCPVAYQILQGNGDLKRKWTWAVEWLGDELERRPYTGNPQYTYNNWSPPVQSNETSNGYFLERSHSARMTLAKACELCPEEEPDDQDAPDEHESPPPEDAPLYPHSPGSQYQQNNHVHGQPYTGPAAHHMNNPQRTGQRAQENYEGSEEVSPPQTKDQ
Chain of UniProt O00487 (O00487 whole entry): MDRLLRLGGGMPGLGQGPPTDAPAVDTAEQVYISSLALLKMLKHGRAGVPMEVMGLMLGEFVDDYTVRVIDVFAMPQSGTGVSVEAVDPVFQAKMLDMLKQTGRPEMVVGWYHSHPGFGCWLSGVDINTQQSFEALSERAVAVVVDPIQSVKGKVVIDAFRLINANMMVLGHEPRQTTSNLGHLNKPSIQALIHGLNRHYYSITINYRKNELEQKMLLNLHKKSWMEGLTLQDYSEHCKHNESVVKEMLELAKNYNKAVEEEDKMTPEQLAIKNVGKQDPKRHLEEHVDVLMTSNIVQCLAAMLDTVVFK
Chain of USP46 (P62068 whole entry): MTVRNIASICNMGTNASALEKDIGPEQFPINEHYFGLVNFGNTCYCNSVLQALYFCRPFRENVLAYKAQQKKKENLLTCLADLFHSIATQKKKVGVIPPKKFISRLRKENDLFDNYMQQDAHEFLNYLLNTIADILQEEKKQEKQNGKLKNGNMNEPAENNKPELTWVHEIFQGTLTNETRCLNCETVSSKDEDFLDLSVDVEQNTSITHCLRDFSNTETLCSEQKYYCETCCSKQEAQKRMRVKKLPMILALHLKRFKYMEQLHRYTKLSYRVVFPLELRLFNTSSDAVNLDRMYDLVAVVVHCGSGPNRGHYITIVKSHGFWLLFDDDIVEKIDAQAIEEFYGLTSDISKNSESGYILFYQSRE

Cl.Cn1ncc2c1CC(NC(=O)CCl)CC2 (stereo not given)
inactive: [1] 0.421 | [2] 0.116 | [3] 0.118 | [4] 0.191 | [5] 0.0298 | [6] -0.146 | [7] -0.063 | [8] -0.0427 | [9] -0.0203 | [10] -0.0601
